Experimental findings from PubChem BioAssay (NCATS) are described below.

Values joined by “and” are separate entries in the source; they are usually repeats but may differ in a detail not shown here. Equal values may be shown once. A number with no mark means an inactive call. Results filed as inconclusive are left out. Active and inactive are the calls of the source. Unless noted, the call rests on the fitted dose curve; in most records, active means well fitted curve in the direction sought with a large enough effect; inconclusive means small, poorly fitted or top-dose-only effect, or another doubt; inactive means no such curve, though single readings can be large; an effect the other way counts as inactive or inconclusive.

Experiment [1] is described as follows: NFAT Signaling Pathway (AID 444; active means well fitted curve in either direction with a large enough effect, not every such curve was filed as active;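 further: carbachol stimulus at about its EC50 of 1 µM final; on the % scale 0 is the no-effect control and ±100 the full control effect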). As to conditions: Jurkat NFAT-bla M1, carbachol, beta-lactamase ratio, 5 h; at 17.2 µM (top of the series) unless noted. The essentials: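 Jurkat cells with NFAT-driven β-lactamase reporter and co-expressed M1 receptor, stimulated with carbachol (final 1 uM, ~EC50), compound titration, 5 h at 37 °C. CCF4 loaded 1 h at RT; 460/530 nm ratio gave %activity and AC50.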

Experiment [2] in a line: Stat Signaling Pathway (AID 446; active means well fitted curve in either direction with a large enough effect, not every such curve was filed as active;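 further: ME-180 cervical cancer cells given 40 pM IL-6 alongside compound; SIE-controlled beta-lactamase reporter measured as 460/530 nm FRET emission ratio; on the % scale 0 is the no-effect control and ±100 the full control effect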). As to conditions: ME-180 (cervical carcinoma) SIE beta-lactamase reporter, IL-6 stimulated, 5 h; at 17.2 µM (top of the series) unless noted. The essentials:
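Overnight-plated ME-180 cells bearing a STAT Inducible Element beta-lactamase reporter; 5 h co-exposure to compound and 40 pM IL-6; values normalized to 300 pM IL-6 and 125 nM JAK inhibitor controls.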

In experiment [3] the target is Glucocorticoid receptor (Homo sapiens) (UniProt P04150). Kind of experiment: GR-GFP Redistribution (AID 450;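 active means compounds whose dose series gives a full or clear partial fitted curve of increased nuclear translocation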; further: potency means the concentration at half of the fitted maximal effect). As to conditions: U2OS GR-GFP nuclear translocation, laser cytometry, 2 h; series mostly up to 20.6 µM.
Glucocorticoid receptor (Homo sapiens), sequence (P04150 whole entry, looked up): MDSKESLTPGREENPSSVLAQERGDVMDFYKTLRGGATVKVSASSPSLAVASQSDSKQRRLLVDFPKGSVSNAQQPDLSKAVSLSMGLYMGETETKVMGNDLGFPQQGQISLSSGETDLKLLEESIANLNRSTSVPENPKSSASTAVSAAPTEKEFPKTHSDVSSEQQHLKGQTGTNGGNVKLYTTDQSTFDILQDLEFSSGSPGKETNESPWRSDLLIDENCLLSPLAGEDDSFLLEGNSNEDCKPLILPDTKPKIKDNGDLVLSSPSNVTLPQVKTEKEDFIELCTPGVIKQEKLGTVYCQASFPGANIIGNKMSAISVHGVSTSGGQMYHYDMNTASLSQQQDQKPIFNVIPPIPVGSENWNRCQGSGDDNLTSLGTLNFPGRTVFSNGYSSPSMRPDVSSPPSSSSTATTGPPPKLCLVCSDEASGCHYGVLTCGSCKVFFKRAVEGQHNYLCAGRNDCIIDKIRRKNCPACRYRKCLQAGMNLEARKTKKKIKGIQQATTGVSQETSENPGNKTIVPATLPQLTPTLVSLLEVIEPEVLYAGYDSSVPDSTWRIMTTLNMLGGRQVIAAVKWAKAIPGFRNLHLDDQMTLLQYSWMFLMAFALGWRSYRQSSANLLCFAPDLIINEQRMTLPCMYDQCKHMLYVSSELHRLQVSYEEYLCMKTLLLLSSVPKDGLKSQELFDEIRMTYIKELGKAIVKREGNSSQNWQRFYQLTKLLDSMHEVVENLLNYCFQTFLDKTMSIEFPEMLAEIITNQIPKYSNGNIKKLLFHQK
Experiment [4] is described as follows: Cell Viability - BJ (AID 421; calls by dose curve;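 further: potency means the concentration at half of the fitted maximal effect; cells exposed to compound for 40 hours at 37 °C before readout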). As to conditions: BJ fibroblast viability, qHTS. In outline: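 Quantitative HTS: ATP depletion in BJ cells after 40 hr compound exposure in complete culture medium, detected with CellTiter-Glo; AC50 from standard Hill fits.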
Background: qHTS replaces the single test concentration by a dilution series.

A short description of experiment [5]: Cell Viability - MRC5 (AID 434; calls by dose curve;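 further: potency means the concentration at half of the fitted maximal effect; potency reflects cytotoxicity seen as loss of intracellular ATP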). As to conditions: MRC5 lung fibroblast viability, qHTS. In outline:
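ATP luminescence read-out (CellTiter-Glo, 20 min RT) after 40 hr, 37 °C compound exposure of 1500 MRC5 cells/well. Data normalized to DMSO (basal) and 100 uM tamoxifen (100% inhibition); AC50 from standard Hill equation.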

The nature of experiment [6]: Cell Viability - N2a (AID 540). Further: nearly all actives have a fitted effect of over 45% in size. Further: potency means the concentration at half of the fitted maximal effect.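 On activity change, negative = cytotoxicity: plate controls were DMSO alone for no effect and tamoxifen control for full effect.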 The following applies: N2a mouse neuroblastoma cell viability; activity change, negative = cytotoxicity: at 92.2 µM (top of the series). The essentials: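 N2a mouse neuroblastoma, 1500 cells/well, 5 hr settle; compound 40 hr, 37 °C; CellTiter-Glo 20 min RT; luminescence; Hill-fit AC50.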
The nature of experiment [7]: Cell Viability - NIH 3T3 (AID 541). Further: nearly all actives have a fitted effect of over 25% in size. Further: potency means the concentration at half of the fitted maximal effect.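 On activity change, negative = cytotoxicity: plate controls were DMSO alone for no effect and tamoxifen positive control for full effect.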 The following applies: NIH 3T3 cell viability, qHTS; activity change, negative = cytotoxicity: at 92.2 µM (top of the series). The essentials:
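qHTS format; 40 hr compound exposure, 37 °C; CellTiter-Glo luminescence (cellular ATP) read-out after 20 min at RT. Decrease in ATP = cytotoxicity; AC50 from standard Hill fit.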

Experiment [8] can be described thus: Cell Viability - H-4-II-E (AID 543). Further: potency means the concentration at half of the fitted maximal effect; nearly all actives have a fitted effect of over 35% in size. As to conditions: H-4-II-E rat hepatoma viability; series mostly up to 92.2 µM. The essentials:
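qHTS, rat hepatoma H-4-II-E, 1500 cells/well; 40 hr compound exposure, 37 °C; CellTiter-Glo ATP luminescence after 20 min RT; AC50 by standard Hill fit.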

Experiment [9] is described as follows: Cell Viability - SH-SY5Y (AID 544). Further: nearly all actives have a fitted effect of over 55% in size. Further: potency means the concentration at half of the fitted maximal effect. The following applies: SH-SY5Y neuroblastoma cell viability; viability change, negative = cytotoxic: at 92.2 µM (top of the series). The essentials: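 SH-SY5Y, 1500 cells/well, 5 hr pre-incubation 37 °C; cpd 40 hr 37 °C; CellTiter-Glo 20 min RT; luminescence (ATP) read. qHTS concentration-response, Hill fit → AC50. Tamoxifen, doxorubicin as positive controls.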

Experiment [10] can be described thus: Cellular Toxicity (caspase-3) HepG2 (AID 654).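 Further: cells exposed to compound for 16 hours before reading; 0% = DMSO alone and 100% = caspase signal from 100 µM tamoxifen.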 The following applies: HepG2 caspase-3 activation, luminescence; series mostly up to 92.2 µM. In outline: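 Luminescent Caspase-Glo 3/7 readout after 16 hr compound exposure of human hepatocellular carcinoma HepG2 cells at 37 °C; qHTS concentration-response, normalized DMSO = 0%, 100 uM tamoxifen = 100%; AC50 by standard Hill equation.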

A short description of experiment [11]: Cellular Toxicity (caspase-3) N2a (AID 665).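 Further: compound exposure lasted 16 h at 37 °C before readout.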 The following applies: N2a cells, luminescence; Potency: caspase-3 activation; series mostly up to 92.2 µM. The essentials: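 Luminescent Caspase-Glo 3/7 readout in N2a mouse neuroblastoma cells after 16 h compound exposure at 37 °C. Signal scaled to DMSO (basal) and 10 uM staurosporine (100%). Concentration-response fitted with Hill equation for AC50.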

Experiment [12] can be described thus: Cellular Toxicity (caspase-3) NIH 3T3 (AID 666).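 Further: 0% = DMSO basal and 100% = 100 µM tamoxifen stimulation.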 As to conditions: NIH 3T3 caspase-3 activation, apoptosis/toxicity; series mostly up to 92.2 µM. In outline: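 NIH 3T3, 1000 cells/well, 5 hr settle then 16 hr compound at 37°C; Caspase-Glo 3/7, 20 min RT, luminescence. DMSO = basal, 100 uM tamoxifen = 100%. Hill-equation AC50, qHTS.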
The nature of experiment [13]: Cellular Toxicity (caspase-3) Renal Proximal Tubule (AID 667).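 Further: cells exposed to compound for 16 hours at 37 °C before detection.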 The following applies: renal proximal tubule cells, primary cells freshly taken from rat, solvent-only wells 0%, staurosporine 100%; series mostly up to 91.7 µM. The essentials: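 Primary rat proximal tubule cells, 1000/well, 5 h plating at 37 °C, then compound 16 h at 37 °C. Caspase-Glo 3/7 reagent, 1 h RT, luminescence. Normalized to DMSO (basal) and 10 uM staurosporine (100%); Hill-fit AC50.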

A short description of experiment [14]: qHTS assay for small molecule disruptors of the mitochondrial membrane potential - 1 hr assay (AID 651754; calls by dose curve; further: on the % scale 0 is the no-effect control and ±100 the full control effect; nearly all actives have a fitted effect of over 35% in size). As to conditions: series mostly up to 92.2 µM. The essentials:
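Read-out: dye fluorescence at 490 nm ex/535 nm em (monomers) and 540 nm ex/590 nm em (aggregates) in HepG2 cells. Compound exposure 1 hr at 37C, followed by 30 min dye loading.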

Experiment [15] concerns the target Peroxisome proliferator-activated receptor alpha (Homo sapiens) (UniProt Q07869). Kind of experiment: qHTS assay for small molecule agonists of the peroxisome proliferator-activated receptor alpha (PPARalpha) signaling pathway (AID 651778). Further: % of control where 0% means no effect. The following applies: PathHunter PPARalpha complementation, chemiluminescence, 6 h; max response: active compounds read high. The essentials:
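Enzyme-fragment complementation assay in which ligand-bound PPARalpha translocates and forms an active enzyme that generates chemiluminescence. Cells were plated overnight, exposed to compound for 6 hr at 37 C, and then given detection reagent for 60 min at room temperature.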

Experiment [16] can be described thus: qHTS assay for small molecule agonists of the antioxidant response element (ARE) signaling pathway measured by Nrf2-dependant transcriptional activity - cell viability counter screen (AID 720653; active means well fitted curve in the direction sought with a large enough effect in the repeat runs; an effect the other way counts as inactive or inconclusive; further: potency means the concentration at half of the fitted maximal effect; on max response: on the % scale 0 is the no-effect control and ±100 the full control effect). As to conditions: ARE-bla HepG2 viability, CellTiter-Glo ATP luminescence, 16 h; max response: active compounds read low. In outline:
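ARE-bla HepG2 cells treated with compounds for 16 h at 37C; this counter screen measures viability as intracellular ATP by CellTiter-Glo luminescence after 30 min at room temperature.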

Experiment [17] can be described thus: qHTS assay for cell viability of the p53RE-bla HCT-116 cell line (AID 743292). Further: on the % scale 0 is the no-effect control and ±100 the full control effect; nearly all actives have a fitted effect of over 55% in size. The following applies: p53RE-bla HCT-116 viability, ATP luminescence, 16 h; series mostly up to 95 µM. In outline:
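CellSensor p53RE-bla HCT-116 cells (4,000/well) pre-incubated 5 h at 37 C, then exposed to compounds in DMSO for 16 h at 37 C. Viability read as ATP content by CellTiter-Glo luminescence after 30 min at room temperature.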

Experiment [18] is described as follows: Cell Viability - Jurkat (AID 426;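 active means dose-dependent loss of cell ATP signal giving a full or clear fitted curve, ranked by lower potency value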;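 further: potency means the concentration at half of the fitted maximal effect; cells exposed to compound for 40 hours at 37 °C before ATP read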). As to conditions: qHTS. In outline:
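Luminescent ATP read-out (CellTiter-Glo, 20 min at room temperature) after 40 hr compound exposure at 37 °C of Jurkat E6-1 cells, 5000/well. Decreased ATP taken as cytotoxicity; AC50 from standard Hill equation.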

A short description of experiment [19]: Cell Viability - SK-N-SH (AID 435; calls by dose curve; further: potency means the concentration at half of the fitted maximal effect). As to conditions: SK-N-SH neuroblastoma cell viability qHTS. In outline:
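SK-N-SH human neuroblastoma cells (1500/well) were exposed to compounds in complete medium for 40 h at 37 °C, and intracellular ATP was then measured by CellTiter-Glo luminescence. AC50 was taken from Hill fits, normalized to DMSO and 100 uM tamoxifen.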

Experiment [20] can be described thus: Cell Viability - Renal Proximal Tubule (AID 545). Further: potency means the concentration at half of the fitted maximal effect; nearly all actives have a fitted effect of over 40% in size. As to conditions: renal proximal tubule cells viability, primary cells of rat origin; activity change, negative = cytotoxicity: at 91.7 µM (top of the series). The essentials:
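Primary rat renal proximal tubule cells (1000/well) were treated with compounds for 40 hr at 37 °C in complete medium. Intracellular ATP was measured by CellTiter-Glo luminescence, and AC50 values came from Hill-equation fits of concentration-response data.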

Peroxisome proliferator-activated receptor alpha (Homo sapiens), sequence (Q07869 whole entry, looked up, the tested form may be a part): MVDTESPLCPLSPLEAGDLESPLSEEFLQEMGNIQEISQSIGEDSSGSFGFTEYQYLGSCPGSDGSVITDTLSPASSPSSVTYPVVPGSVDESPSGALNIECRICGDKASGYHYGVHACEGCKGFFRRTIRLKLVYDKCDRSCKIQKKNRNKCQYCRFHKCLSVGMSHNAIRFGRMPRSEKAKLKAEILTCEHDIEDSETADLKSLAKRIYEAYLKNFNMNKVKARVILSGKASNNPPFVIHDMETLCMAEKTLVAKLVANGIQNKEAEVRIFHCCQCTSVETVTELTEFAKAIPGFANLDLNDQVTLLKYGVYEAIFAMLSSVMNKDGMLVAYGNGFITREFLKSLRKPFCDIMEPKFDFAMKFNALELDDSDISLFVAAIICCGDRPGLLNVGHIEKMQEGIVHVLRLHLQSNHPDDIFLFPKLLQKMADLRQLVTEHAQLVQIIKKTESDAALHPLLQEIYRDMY

As to `Cc1nc(NCCN)c(C#N)c2c1COC(C)(C)C2`, in experiment [1], the activity change, negative = inhibition is -1.13%. Besides, the activity, negative = inhibition in experiment [2] is 7.79%. Moreover, in [3], the Potency was more than 20.6 µM.

On to `C/C=C1\C(=O)C[C@H]2[C@@H]3CCC4=CC(=O)CC[C@]4(C)[C@H]3CC[C@]12C`, for which the Potency in experiment [4] is more than 92 µM; in experiment [5], more than 92 µM; in [8], 39.8 µM (active). Besides, the values for the activity change, negative = cytotoxicity in experiment [6] and in experiment [7] were -114% (active) and -149% (active), respectively. Also, the viability change, negative = cytotoxic in experiment [9] is -80.2% (active). Further, the Potency entry in [10], in [11], in experiment [12], in experiment [14] and in experiment [17] was “inactive” throughout. Besides, in experiment [13], the molecule was called inactive. Besides, the max response in experiment [15] is -3.35%; in experiment [16], -11.4%.

For the molecule `Cc1ccc(OCC(O)CNS(=O)(=O)c2ccccc2C(=O)O)cc1` (stereo not given), the activity change, negative = inhibition in experiment [1] is 6.08%. Besides, the activity, negative = inhibition in experiment [2] is 4%.

`c1cc(OCC2CO2)cc(OCC2CO2)c1` (stereo not given): the Potency in [4] was 27.4 µM (active); in experiment [18], 41.9 µM (active); in [5], 34.7 µM (active); in experiment [19], 9.23 µM (active); in [6] it was 31.6 µM (active); in experiment [8], 39.8 µM (active). The figures for the Potency in [9] and in experiment [20] were 0.251 µM (active) and 31.6 µM (active), respectively. Also, the activity change, negative = cytotoxicity in experiment [7] was -149% (active). In addition, the Potency entry in experiment [10], in experiment [11] and in experiment [17] was “inactive” in each case. In addition, the molecule was called inactive in experiment [13]. Further, the max response is -3.13% and -3.49% in experiment [15]; -40% and -11.6% in [16].

For `CC(=O)Nc1ccc(C(=O)CCl)cc1`, the Potency was 36.2 µM (active) in [4]; 2.44 µM (active) in experiment [18]; 15.6 µM (active) in experiment [19]; 25.1 µM (active) in [6]; 2 µM (active) in experiment [7]; 10 µM (active) in [8]. Also, the Potency in experiment [9] was 3.16 µM (active); in experiment [20], 31.6 µM (active); in [16], 39.8 µM (active). Besides, the Potency entry in experiment [10], in experiment [11], in [12], in [14] and in experiment [17] was “inactive” each time. Moreover, in experiment [13], the molecule was called inactive. Moreover, the max response in experiment [15] was -5.76% and -2.53%.
